HT1080 IDH1KD tx – qHTS for induction of synthetic lethality in tumor cells producing 2HG: qHTS for the HT-1080-IDH1KD cell line | Potency, µM (titrated, usually from 46.1 µM), actives largely listed as cytotoxic | 360,000 tested, 2% active | HT-1080 IDH1 knockdown viability, ATP luminescence, 48 h
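% activity derives from luminescence (CellTiter-Glo), normalised to DMSO and no-cell wells. HT-1080-IDH1KD cells, 750/well, had 48 h compound exposure at 37 °C.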
TDP1 cell noCPT – qHTS for Inhibitors of human tyrosyl-DNA phosphodiesterase 1 (TDP1): qHTS in cells in absence of CPT | DT40 Tdp1-/- hTDP1 cells, no CPT, ATP luminescence, 48 h | Potency, µM (titrated, usually from 46.2 µM), usual class: inhibitors | 420,000 tested, 15% active | AID 686978, 2013; note: nearly all actives have a fitted effect of over 55% in size
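Growth kinetics read by CellTiter-Glo luminescence after ≥48 hr at 37 °C. Cells: DT40 Tdp1-/- stably carrying human TDP1, 400 per well, compound exposure in the absence of CPT (DMSO vehicle).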
DT40 TDP1 CPT – qHTS for Inhibitors of human tyrosyl-DNA phosphodiesterase 1 (TDP1): qHTS in cells in presence of CPT; Potency, µM (titrated, usually from 46.2 µM), actives largely listed as inhibitors; AID 686979, 2013; 420,000 tested, 12% active; chicken DT40 Tdp1-/-;hTDP1 cells + 20 nM CPT, ATP luminescence, 48 h; note: nearly all actives have a fitted effect of over 55% in size
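Cell growth measured by CellTiter-Glo luminescence after a minimum 48 h, 37 C compound exposure with 20 nM CPT in Tdp1-knockout DT40 cells stably expressing hTDP1, seeded 400/well; qHTS titration format.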
HT1080NT lethal – qHTS for induction of synthetic lethality in tumor cells producing 2HG: qHTS for the HT-1080-NT fibrosarcoma cell line; HT-1080-NT fibrosarcoma viability, CellTiter-Glo ATP luminescence, 48 h; Potency, µM (top dose mostly 46.1 µM), usual class: cytotoxic; 360,000 tested, 1.6% active; AID 686970, 2013;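 note: NT is the 2HG producing partner of a matched IDH1 knockdown line; nearly all actives have a fitted effect of over 55% in size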
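Read-out is CellTiter-Glo luminescence after 10 minutes at room temperature, following 48 hours' compound treatment of HT-1080-NT cells (750 cells/well, RPMI, 5% FBS, 37 degrees C).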
IL1B secr inh – qHTS for Inhibitors of Inflammasome Signaling: IL-1-beta AlphaLISA Primary Screen; AID 743279, 2014; THP-1 LPS/ATP IL-1B secretion, AlphaLISA, 16 h; stronger effect = lower value; activity change, % at 57.5 µM; 360,000 tested, 4.7% active; in the data active = activity change below about -50%; inconclusive = mostly about -30% to -49%
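THP-1 cells pretreated 1 hr with compounds (up to 57.5 uM final), then stimulated with LPS (250 ng/mL final) plus ATP (1.25 mM final); secreted IL-1B measured by AlphaLISA after 16 hr, decreased signal indicating inhibition.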
Numbers stand for hits; n = inactive; u = inconclusive; x = not tested or not shown; [ ] = another dose, or the depositor's remark. A selection: hits, their analogues and other compounds. The true share with any hit is near 19%. Unless noted, calls come from the whole dose curve; as a rule, active = well fitted curve in the direction sought with a large enough effect; inconclusive = small, poorly fitted or top-dose-only effect, or another doubt; inactive = no such curve, though single readings can be large; an effect the other way counts as inactive or inconclusive.

SMILES	HT1080 IDH1KD tx	TDP1 cell noCPT	DT40 TDP1 CPT	HT1080NT lethal	IL1B secr inh
CC1(C)CN=C(N(Cc2ccccc2)C(=O)Nc2ccccc2)S1	n	n	n	n	n
COc1ccc(C(=O)NC2CC2)cc1OC1CCN(Cc2ccc(F)cc2Cl)CC1	n	18.4µM	u	n	u
Cc1cc(NC(=O)C(C)(C)Oc2ccc(Cl)cc2)cc(-c2nc3ncccc3o2)c1O	x	n	n	x	x
C=Nc1ccc(/C=C/c2ccnc3ccccc23)cc1	x	11µM	22µM	x	x
OC(c1ccccc1)(c1ccccc1)C1CCN(CCCOc2ccccc2Cl)CC1	u	16µM	21µM	21µM	u
O=C(CNc1cccc2ccccc12)N/N=C/C(Br)=C/c1ccccc1	u	10µM	12µM	u	n
O=C(CSc1nc2ccccc2o1)Nc1nc2c(s1)CCCC2	u	15µM	u	u	n
Cc1ccc(CNC(=O)c2ccc3c(c2)NC(=O)C(N2CCOCC2)S3)cc1 (stereo not given)	n	u	u	n	-77
COc1ccc(OCC(=O)NCCCCCCNC(=O)COc2ccc(OC)cc2)cc1	n	n	n	n	n
Cc1ccc([N+](=O)[O-])cc1N=Nc1c(C)[nH]n(C(N)=S)c1=O	n	n	n	n	n
Cc1ccc2nc(NC(=O)COC(=O)c3cccnc3)sc2c1	n	n	n	n	n
COc1cccc(N2CCN(C(=O)c3ccc4ccccc4c3)CC2)c1	n	u	u	n	n
c1ccc2[nH]c(-c3ccncc3)nc2c1	n	n	n	n	n
O=C(CSc1nc(Nc2ccccc2)nc(N2CCOCC2)n1)Nc1ccc2c(c1)OCCO2	n	n	n	n	u
Cc1nc2c(N)nn(C)c2nc1C	n	n	n	n	n
COc1ccc(S(=O)(=O)N2CCCOC2CNC(=O)C(=O)NCc2ccccc2C)cc1 (stereo not given)	n	n	n	n	n
Cc1ccc(S(=O)(=O)N2CCN(c3ccccc3)CC2)c(C)c1	n	n	n	n	n
CCOC(=O)c1ccc(NC(=O)N2CCN(c3ccccn3)CC2)cc1	n	n	n	n	n
COc1ccc(NC(=O)COC(=O)Cn2cnc3ccccc32)cc1	n	n	n	n	n
O=C(Nc1ccc(NC(=S)NC(=O)c2ccco2)cc1)c1ccc(Br)cc1	n	n	n	n	n
CC(C)c1nc2oc3c(NCC4CCCO4)ncnc3c2c2c1COC(C)(C)C2 (stereo not given)	n	15µM	u	n	n
NS(=O)(=O)c1ccc(CCNc2ccn3nc(-c4ccccc4)cc3n2)cc1	n	u	26µM	n	n
Cc1cccc(NC(=O)C(C)Oc2ccc(C)nc2[N+](=O)[O-])c1 (stereo not given)	n	n	n	n	n
CN(C)c1ccnc(N(Cc2ccccc2)Cc2ccccc2)c1C#N	n	u	u	n	n
O=C(Nc1ccccn1)c1cccs1	n	26µM	18µM	n	n
SMILES	HT1080 IDH1KD tx	TDP1 cell noCPT	DT40 TDP1 CPT	HT1080NT lethal	IL1B secr inh
O=[N+]([O-])c1cc(-c2nc(-c3ccccc3)no2)ccc1NCc1cccnc1	x	5.8µM	12µM	x	x
CCN(c1ccc(NC(=O)c2ccc(Cl)nc2)cc1)C(C)C	n	u	u	n	n
COc1ccccc1N1C(=O)C2C(c3ccc(F)cc3)NN(C(=O)c3ccc(C)cc3)C2C1=O (stereo not given)	n	n	n	n	n
COc1ccc(CCNC(=O)c2cnc3ccc(C)cn3c2=O)cc1	x	n	u	x	x
CC(NC(=O)CCc1ccccc1)c1cc2c(cc1Cl)OCCO2 (stereo not given)	n	u	15µM	n	n
Nc1nc2c(nnn2C2CC(O)C(CO)O2)c(=O)[nH]1 (stereo not given)	5.2µM	u	29µM	u	n
CCOC(=O)N/N=C/c1cn(CCCOc2ccc(C)cc2)c2ccccc12	n	21µM	u	n	n
c1ccc2c(c1)-c1nc3ccccc3cc1C2N1CCCCC1 (stereo not given)	n	16.4µM	16.4µM	n	n
Clc1ccc(C2=CSC3=NCCN23)c(Cl)c1	n	n	n	n	-51.1
Cc1ccc(CN(C(=O)COc2ccc(C(C)C)cc2)C2CCS(=O)(=O)C2)o1 (stereo not given)	x	18µM	15µM	x	x
COc1ccc(C(=O)N(Cc2ccc(C(C)C)cc2)C2CCS(=O)(=O)C2)cc1 (stereo not given)	x	15µM	u	x	x
O=Nc1c2cc(-c3ccccc3)[nH]nc-2c2ccccc12	u	21µM	21µM	n	n
CCN(C[C@H]1N[C@@](C)(C(=O)OC)[C@H]2C(=O)N(C)C(=O)[C@@H]12)S(=O)(=O)c1ccc(OC(F)(F)F)cc1	n	n	n	n	n
COc1ccc(-n2c(-c3ccc(C(C)(C)C)cc3)n[nH]c2=S)c(OC)c1	n	23µM	16µM	n	n
COc1ccccc1N1CCN(CCCOc2ccc(F)cc2)CC1	n	u	u	n	n
CCOC(=O)C1CCN(C(=O)c2ccc3c(c2)sc2nc(-c4ccc(OCC)cc4)cn23)CC1	x	6.5µM	7.3µM	x	x
Cc1ccc(Oc2nc3ccccn3c(=O)c2/C=C(\C#N)C(=O)NC2CCS(=O)(=O)C2)c(C)c1 (stereo not given)	u	u	u	n	n
Clc1ccccc1N1CCN(Cc2c[nH]c3ccccc23)CC1	18µM	5.2µM	2.6µM	u	-81
NC(Cc1ccc(Cl)cc1)c1csc(NC(=O)Nc2ccccc2)n1 (stereo not given)	18µM	15µM	13µM	23µM	n
Cc1ccc(OCC(=O)NNC(=S)NC(=O)C(C)(C)C)c(Br)c1	u	18.4µM	u	u	n
CCOC(=O)C(NC(=O)c1ccccc1)(OCc1ccc(F)cc1)C(F)(F)F (stereo not given)	n	18µM	n	n	n
COc1ccc(NC(=O)CSCC(=O)N(C)Cc2ccc3c(c2)OCCO3)cc1	n	n	n	n	n
Cc1ccc(OCCCCn2ccnc2C)c(C)c1	n	u	u	n	-55.8
CCOC(=O)c1ccc(NC(=O)N2CCN(c3cccc(OC)c3)CC2)cc1	n	18µM	u	n	n
O=C1c2ccccc2NC(c2cccc(O)c2)N1Cc1ccco1 (stereo not given)	n	u	u	n	n
COc1ccc(C(CNC(=O)c2oc3cc(C)c(C)cc3c2C)N2CCCCC2)cc1 (stereo not given)	n	9.2µM	13µM	n	n
O=C(Cn1nc(CNc2ccc(Cl)cc2)[n+]2c1CCCCC2)c1ccc(Br)cc1	n	u	23µM	n	-52
Cc1ccnc(SCC(=O)N2CCCc3ccccc32)n1	n	n	n	n	n

Screening results (PubChem BioAssay)
